Our source for the growth inhibition values is PubChem BioAssay (NCI).

A short description of experiment [1]: NCI Yeast Anticancer Drug Screen. Data for the rad50 strain (AID 155).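 Also: 0% = growth of vehicle-only cultures of the same strain.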 Conditions: S. cerevisiae rad50 strain growth inhibition, stronger effect = higher value. The essentials:
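Vehicle-treated cultures provide the reference for the growth inhibition reported for compound-exposed, repair-deficient yeast.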

A short description of experiment [2]: NCI Yeast Anticancer Drug Screen. Data for the mec2-1 strain (AID 157). Particulars: S. cerevisiae mec2-1 strain, stronger effect = higher value. The essentials: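 Yeast mec2-1 mutant treated with compound. Readout: growth inhibition vs vehicle controls.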
Experiment [3] is described as follows: NCI Yeast Anticancer Drug Screen. Data for the sgs1 mgt1 strain (AID 161).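 Also: 0% = growth of cultures given vehicle only.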 Conditions: S. cerevisiae sgs1 mgt1 strain, stronger effect = higher value. The essentials:
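Inhibition of yeast growth, normalised to vehicle-treated controls, is reported for a strain bearing genetic alterations in DNA damage repair.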

Experiment [4] in a line: NCI Yeast Anticancer Drug Screen. Data for the cln2 rad14 strain (AID 165).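 Also: 0% = growth equal to vehicle treated cultures.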 Conditions: S. cerevisiae cln2 rad14 strain, stronger effect = higher value. The essentials: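 cln2 rad14 yeast strain; compound exposure; growth inhibition read vs vehicle controls.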
Experiment [5] is described as follows: NCI Yeast Anticancer Drug Screen. Data for the bub3 strain (AID 167). Conditions: S. cerevisiae bub3 mutant strain, stronger effect = higher value. The essentials:
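Mutant yeast screening strain plus compound; vehicle-treated cultures serve as the 0% inhibition reference.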

Experiment [6] in a line: NCI Yeast Anticancer Drug Screen. Data for the mlh1 rad18 strain (AID 175). Particulars: S. cerevisiae mlh1 rad18 strain growth inhibition, stronger effect = higher value. The essentials: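 Yeast w/ defined DNA-repair lesions; compound exposure; growth vs vehicle controls → % inhibition.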
Setting [7] is: at 5.0 µM (retest, dose inferred, filed as 0.5).
Setting [8] is: at 50.0 µM (retest, dose inferred, filed as 5.0).

“And” between values parts separate entries of the source, which are not always exact repeats. Identical values can stand only once. This is part of a sample that, as a whole, favours compounds with a hit. Of some 79,000 tested, about 15% had one in any assay. Some structures have more than one record in an assay (separate samples or runs), and their calls can disagree. The source made the active and inactive calls. Rule as the data show it: active = growth inhibition above about 70%; inactive = the rest.

Turning to `O=C(c1ccco1)N(C(=S)N1CCN(c2ccccn2)CC1)C1CCCCC1`, the growth inhibition in experiment [1] (setting [7]) was 5% (inactive); in experiment [1] (setting [8]) it was 46% (inactive); in experiment [1] (at 50.0 µM), 73.3% (active); in experiment [2] (setting [7]) it was -7% (inactive); in experiment [2] (setting [8]) it was 49% (inactive); in experiment [2] (at 50.0 µM), 86.7% (active). In addition, the growth inhibition in experiment [3] (setting [7]) is 0% (inactive); in experiment [3] (setting [8]), 76% (active); in experiment [3] (at 50.0 µM), 84.3% (active); in experiment [4] (setting [7]), 30% (inactive); in experiment [4] (setting [8]), 60% (inactive); in experiment [4] (at 50.0 µM), 71.8% (active). Also, the growth inhibition in experiment [5] (setting [7]) is 0% (inactive); in experiment [5] (setting [8]), 40% (inactive); in experiment [5] (at 50.0 µM) it was 79% (active); in experiment [6] (setting [7]) it was -14% (inactive); in experiment [6] (setting [8]), 80% (active); in experiment [6] (at 50.0 µM), 79.3% (active).

In the case of `O=C1OC(c2ccccc2)C(c2ccccc2)=C1c1ccccc1` (centres undefined), the growth inhibition in experiment [1] (setting [7]) was -21% (inactive); in experiment [1] (setting [8]), 91% (active); in experiment [1] (at 50.0 µM), -6% (inactive); in experiment [2] (setting [7]), -18% (inactive); in experiment [2] (setting [8]), 92% (active); in experiment [2] (at 50.0 µM), -2.8% (inactive). The growth inhibition in experiment [3] (setting [7]) was -3% (inactive); in experiment [3] (setting [8]), 91% (active); in experiment [3] (at 50.0 µM) it was 7.1% (inactive); in experiment [4] (setting [7]), -2% (inactive); in experiment [4] (setting [8]) it was 86% (active); in experiment [4] (at 50.0 µM), -29% (inactive). In addition, the growth inhibition is 9% (inactive) in experiment [5] (setting [7]); 91% (active) in experiment [5] (setting [8]); 9% (inactive) in experiment [5] (at 50.0 µM); 4% (inactive) in experiment [6] (setting [7]); 90% (active) in experiment [6] (setting [8]); 3.65% (inactive) in experiment [6] (at 50.0 µM).

Turning to `COc1cc2c(cc1O)C1CN(C2)Cc2cc(OC)c(O)cc21`, the growth inhibition in experiment [1] (setting [7]) is -5% (inactive); in experiment [1] (setting [8]), 67% (inactive); in experiment [1] (at 50.0 µM), 51.4% (inactive); in experiment [2] (setting [7]) it was -3% (inactive); in experiment [2] (setting [8]), 78% (active); in experiment [2] (at 50.0 µM), 35% (inactive). The growth inhibition in experiment [3] (setting [7]) was -11% (inactive); in experiment [3] (setting [8]), 76% (active); in experiment [3] (at 50.0 µM) it was 30.3% (inactive); in experiment [4] (setting [7]), 2% (inactive); in experiment [4] (setting [8]), 75% (active); in experiment [4] (at 50.0 µM), 79.2% (active). The growth inhibition in experiment [5] (setting [7]) was -2% (inactive); in experiment [5] (setting [8]), 69% (inactive); in experiment [5] (at 50.0 µM), 33.7% (inactive); in experiment [6] (setting [7]) it was 14% (inactive); in experiment [6] (setting [8]), 80% (active); in experiment [6] (at 50.0 µM), 74.3% (active).

Take `CCN(CC)CCCn1c2cc(=O)c(=O)cc-2[nH]c2cc(C)ccc21`: the growth inhibition was 1% (inactive) in experiment [1] (setting [7]); 58% (inactive) in experiment [1] (setting [8]); 10.4% (inactive) in experiment [1] (at 50.0 µM); 2% (inactive) in experiment [2] (setting [7]); 27% (inactive) in experiment [2] (setting [8]); -4.3% (inactive) in experiment [2] (at 50.0 µM). Further, the growth inhibition in experiment [3] (setting [7]) is 2% (inactive); in experiment [3] (setting [8]) it was 74% (active); in experiment [3] (at 50.0 µM), 23.6% (inactive); in experiment [4] (setting [7]), 5% (inactive); in experiment [4] (setting [8]) it was 55% (inactive); in experiment [4] (at 50.0 µM) it was -15.4% (inactive). Besides, the growth inhibition in experiment [5] (setting [7]) was 3% (inactive); in experiment [5] (setting [8]) it was 51% (inactive); in experiment [5] (at 50.0 µM) it was -8.05% (inactive); in experiment [6] (setting [7]), 3% (inactive); in experiment [6] (setting [8]), 52% (inactive); in experiment [6] (at 50.0 µM), 40% (inactive).

`C=C1C(=O)C23OC2C1CCC(=O)C1(C)CC[C@H](OC(C)=O)C(C)(C)[C@H]1CC3=O` (some centres undefined): the growth inhibition is 96% (active) in experiment [1] (setting [7]); -2% (inactive) in experiment [1] (setting [8]); 99.2% (active) in experiment [1] (at 50.0 µM); 98% (active) in experiment [2] (setting [7]); 1% (inactive) in experiment [2] (setting [8]); 99.5% (active) in experiment [2] (at 50.0 µM). Further, the growth inhibition was 98% (active) in experiment [3] (setting [7]); 0% (inactive) in experiment [3] (setting [8]); 99.5% (active) in experiment [3] (at 50.0 µM); 95% (active) in experiment [4] (setting [7]); -1% (inactive) in experiment [4] (setting [8]); 99% (active) in experiment [4] (at 50.0 µM). The growth inhibition in experiment [5] (setting [7]) is 98% (active); in experiment [5] (setting [8]) it was -1% (inactive); in experiment [5] (at 50.0 µM) it was 99% (active); in experiment [6] (setting [7]), 98% (active); in experiment [6] (setting [8]), -1% (inactive); in experiment [6] (at 50.0 µM), 99.2% (active).

For `CC1CC=CCC1C(=O)O` (centres undefined), the growth inhibition in experiment [1] (setting [7]) was 8% (inactive); in experiment [1] (setting [8]) it was -1% (inactive); in experiment [1] (at 50.0 µM) it was 36% (inactive) and 9.75% (inactive); in experiment [2] (setting [7]), 2% (inactive); in experiment [2] (setting [8]), -2% (inactive); in experiment [2] (at 50.0 µM), -17.2% (inactive) and 28.9% (inactive). For the same compound, the growth inhibition in experiment [3] (setting [7]) was 2% (inactive); in experiment [3] (setting [8]) it was -3% (inactive); in experiment [3] (at 50.0 µM), -10.5% (inactive) and -4.9% (inactive); in experiment [4] (setting [7]), 13% (inactive); in experiment [4] (setting [8]) it was 3% (inactive); in experiment [4] (at 50.0 µM), -8.4% (inactive) and -41.3% (inactive). Besides, the growth inhibition in experiment [5] (setting [7]) is 6% (inactive); in experiment [5] (setting [8]), 2% (inactive); in experiment [5] (at 50.0 µM) it was 33.3% (inactive) and -3.9% (inactive); in experiment [6] (setting [7]), 4% (inactive); in experiment [6] (setting [8]), -5% (inactive); in experiment [6] (at 50.0 µM) it was 9.65% (inactive) and 10.2% (inactive).

As to `OC1CCC(O)CC1` (centres undefined), the growth inhibition was -1% (inactive) in experiment [1] (setting [7]); 42% (inactive) in experiment [1] (setting [8]); 73.8% (active) and 21.8% (inactive) in experiment [1] (at 50.0 µM); -3% (inactive) in experiment [2] (setting [7]); 3% (inactive) in experiment [2] (setting [8]); 20.2% (inactive) and -13.1% (inactive) in experiment [2] (at 50.0 µM). The growth inhibition was 0% (inactive) in experiment [3] (setting [7]); 5% (inactive) in experiment [3] (setting [8]); 70.2% (active) and -6.75% (inactive) in experiment [3] (at 50.0 µM); 2% (inactive) in experiment [4] (setting [7]); -3% (inactive) in experiment [4] (setting [8]); 8.65% (inactive) and -1.45% (inactive) in experiment [4] (at 50.0 µM). Moreover, the growth inhibition in experiment [5] (setting [7]) is 0% (inactive); in experiment [5] (setting [8]), 4% (inactive); in experiment [5] (at 50.0 µM) it was 11% (inactive) and -1.95% (inactive); in experiment [6] (setting [7]) it was 0% (inactive); in experiment [6] (setting [8]) it was 10% (inactive); in experiment [6] (at 50.0 µM) it was 67.3% (inactive) and 22% (inactive).

With `O=C(Nc1ccc(Cl)cc1)c1ccccc1O`, the growth inhibition in experiment [1] (setting [7]) was 2% (inactive); in experiment [1] (setting [8]) it was 8% (inactive); in experiment [1] (at 50.0 µM), 92.6% (active) and 4.9% (inactive); in experiment [2] (setting [7]), 2% (inactive); in experiment [2] (setting [8]), 11% (inactive); in experiment [2] (at 50.0 µM), 94.7% (active) and -13.8% (inactive). Also, the growth inhibition in experiment [3] (setting [7]) was 1% (inactive); in experiment [3] (setting [8]) it was 33% (inactive); in experiment [3] (at 50.0 µM) it was 89% (active) and -5.25% (inactive); in experiment [4] (setting [7]) it was 3% (inactive); in experiment [4] (setting [8]) it was 6% (inactive); in experiment [4] (at 50.0 µM), 85.2% (active) and -12.8% (inactive). Moreover, the growth inhibition was 8% (inactive) in experiment [5] (setting [7]); 13% (inactive) in experiment [5] (setting [8]); 90.8% (active) and 3.8% (inactive) in experiment [5] (at 50.0 µM); 4% (inactive) in experiment [6] (setting [7]); 9% (inactive) in experiment [6] (setting [8]); 97.2% (active) and -0.55% (inactive) in experiment [6] (at 50.0 µM).
